Consider 17 compounds from PubChem BioAssay (NCI).

Compounds without any hit were thinned out: in the full panel of roughly 83,000, 20% have a hit.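 For each line, cells grew in 96-well plates with the test compound present at a single concentration for 48 hours.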 Values without a mark were called inactive. Active and inactive are the calls of the source. Rule for the calls: active = growth percent below 10; inactive = the rest.

Experiment in all cases: NCI-60 one-dose screen, 48 h (100 = growth as untreated, 0 = no growth, -100 = all killed)
Conditions in all cases: 10 µM unless noted

For test [1], the system named is HCT-15 colon.
Test [2] deals with HT29 colon.
Test [3] concerns SNB-75 CNS.
Test [4] has as its system SNB-19 CNS.
For test [5], the system named is SK-MEL-5 melanoma.
Test [6] has as its system UACC-62 melanoma.
Test [7] concerns LOX IMVI melanoma.
For test [8], the system named is SK-MEL-28 melanoma.
Test [9] concerns EKVX NSCLC.
For test [10], the system named is SN12C renal.
The subject of test [11] is UO-31 renal.
The test system of test [12] is TK-10 renal.
For test [13], the system named is ACHN renal.
In test [14] the test system is CAKI-1 renal.
The test system of test [15] is A498 renal.
Test [16] deals with CCRF-CEM leukemia.
In test [17] the test system is MOLT-4 leukemia.
Test [18] has as its system U251 CNS.
Test [19] has as its system PC-3 prostate.
The test system of test [20] is SK-MEL-2 melanoma.

On to `O=C(COc1ccc(/C=C2\CSc3ccccc3C2=O)cc1)c1ccc(Cl)cc1`, for which the growth in test [1] is 108%; in test [2], 121%; in test [3] it was 108%; in [4], 92.3%; in [5] it was 116%; in test [6], 83%. Moreover, the growth in [7] is 95%; in test [8], 124%; in test [9], 122%; in test [10], 103%; in test [11] it was 89.8%; in [12], 113%. Further, the growth was 99% in test [13]; 96.5% in test [14]; 105% in [15]; 93.9% in test [16]; 82.1% in test [17].
For `O=C(CC(O)c1ccccc1)Nc1ccccn1` (stereo not drawn), the growth in test [1] was 101%; in test [2], 103%; in test [3], 85.9%; in test [18], 102%; in test [19] it was 93.2%; in test [5], 116%. Further, the growth in [6] is 98.3%; in test [7] it was 98.4%; in test [8], 103%; in test [9] it was 97%; in [10], 93.1%; in test [11], 77.1%. Moreover, the growth in [12] was 97.9%; in [13] it was 111%; in [14], 87.8%; in [15], 102%; in test [16], 88.9%; in test [17], 79%.
For `COC(=O)C1C2CC3c4[nH]c5cc(OC)ccc5c4CCN3CC2CC(OC2CCCCO2)C1OC` (stereo not drawn), the growth is 99.8% in test [1]; 94.4% in [2]; 84.4% in [3]; 97% in [18]; 87.1% in [19]; 99.3% in test [6]. Moreover, the growth was 95.4% in test [7]; 101% in [8]; 106% in [20]; 101% in test [9]; 108% in test [10]; 92.8% in test [11]. Besides, the growth in test [12] is 104%; in [13], 99.6%; in [14], 83.2%; in test [15] it was 82.8%; in test [16] it was 89.2%; in test [17], 99.2%.
As to `Cc1nn(-c2ccccc2)c2nc3nc4c(c(N)c3c(-c3ccc(Cl)cc3)c12)CCCC4`, the growth in test [1] is 93.3%; in test [2], 91.5%; in test [3] it was 101%; in test [4] it was 108%; in test [5] it was 101%; in test [6], 108%. The growth in test [7] is 94.4%; in test [8], 97.2%; in [20] it was 98.3%; in test [10], 96.3%; in test [11], 84.4%; in [13], 81.8%. Moreover, the growth in test [14] was 90.5%; in [15], 97.2%; in test [16] it was 92.5%; in test [17], 97%.
For the compound `CN1CCc2c(c3ccccc3c3ccccc23)C1`, the growth was 31.3% in [1]; 37.7% in test [2]; 66.1% in test [3]; 66.2% in test [4]; 64% in [19]; 61.3% in [6]. For the same compound, the growth was 87.4% in [8]; 42.7% in test [10]; 42.2% in [11]; 60.9% in test [12]; 25.7% in test [13]; 56.1% in test [14]. The growth in [15] was 62.9%; in [16], -38.4% (active); in test [17] it was 6.11% (active).
For `CCCCOC(=O)C1OC(Oc2ccc3c(C)cc(=O)oc3c2)[C@@H](OC(C)=O)C(OC(C)=O)C1OC(C)=O` (stereo partly drawn), the growth in test [1] is 99.2%; in test [2], 104%; in test [3], 86.3%; in [18], 100%; in test [19] it was 104%; in [5] it was 101%. Further, the growth in test [6] is 97%; in [7], 94.5%; in test [8], 108%; in test [20], 103%; in test [9], 89.5%; in [10], 99.6%. For the same compound, the growth in [11] is 87.1%; in test [12], 99.2%; in test [13], 101%; in test [14], 94.1%; in test [16], 94.1%; in [17] it was 107%.
Take `O=C1C=CC(=O)N1CCCCCCCCCCN1C(=O)C=CC1=O`: the growth was 92.4% in test [1]; 63.2% in test [2]; 95.7% in test [3]; 76.9% in test [18]; 82.2% in [19]; 95.8% in [5]. Also, the growth in test [6] was 102%; in test [7] it was 42.9%; in test [8], 97%; in test [20], 96%; in test [9], 97.8%; in test [10], 94.8%. The growth in test [11] is 48.2%; in test [12] it was 106%; in test [13], 80.3%; in [14] it was 15.2%; in [15], 147%; in [16] it was 16.5%. Moreover, the growth in test [17] is 18.3%.
As to `O=C(Nc1ccccc1)Oc1cccc2cccnc12`, the growth in test [1] is 74.5%; in test [2], 28.5%; in test [3], 83%; in [18], 70.5%; in test [19], 70.1%; in [5], 96.9%. The growth in test [6] was 108%; in test [7], 61%; in [8] it was 97.6%; in test [20] it was 93.9%; in test [9], 82.2%; in test [10], 94.9%. Further, the growth is 68.1% in test [11]; 104% in test [12]; 84.7% in test [13]; 93.9% in [14]; 119% in [15]; 7.23% (active) in [16]. In addition, the growth in [17] is 55.3%.
As for `COc1cc(/C=N/NC(=O)c2cnn3c2NC(c2ccccc2)C3)ccc1OC1CCCC1` (stereo not drawn), the growth in test [1] was 24.6%; in test [2], 11.8%; in test [3] it was -13.7% (active); in test [18], 33%; in test [19], 10.1%; in test [5], 25.6%. For the same compound, the growth is 23.8% in [6]; 21.7% in test [7]; 40.3% in test [8]; 18.6% in test [20]; 44.9% in test [9]; 46.1% in test [10]. For the same compound, the growth in test [11] is 33.1%; in [12], 60.2%; in test [13], 35.6%; in test [14], 32.2%; in test [16], 24.3%; in [17], 41.6%.
With `Cc1ccc(S(=O)(=O)N2CCc3ccc(O)c4c3C2CCc2ccccc2-4)cc1` (stereo not drawn), the growth in [1] was 102%; in test [2], 100%; in test [3], 91.6%; in test [4], 98.9%; in test [5] it was 105%; in test [6], 90.2%. Moreover, the growth is 98.7% in [7]; 107% in test [8]; 104% in test [9]; 100% in [10]; 67.6% in test [11]; 111% in test [12]. Moreover, the growth in test [13] is 93.4%; in test [14], 88.3%; in test [15] it was 111%; in test [16], 83%; in [17], 77.5%.
For the compound `COc1ccc(-n2c(SCc3cc(OC)c(OC)c(OC)c3)nc3ccc(C)cc3c2=O)c(OC)c1`, the growth in test [1] is 23.7%; in [2], 11.3%; in [3], 29.6%; in test [18], 24.9%; in test [19], 8.75% (active); in test [5], 17.6%. The growth is 24.3% in [6]; 31.6% in test [7]; 40.8% in test [8]; 45.2% in [10]; 18.2% in [11]; 44.9% in test [13]. Further, the growth is 13.4% in [14], -16.4% (active) in [15], 0% (active) in [16] and 11.3% in [17].
Regarding `C=CC(=O)N1CC2(CCC(n3nc(-c4ccc(Oc5ccccc5)cc4)c4c(N)ncnc43)CC2)C1`, the growth is -60.5% (active) in test [1]; -60.3% (active) in test [2]; -69.5% (active) in [3]; -0.912% (active) in test [4]; -19.6% (active) in test [19]; -90.7% (active) in test [6]. In addition, the growth in [7] was -65% (active); in [8], -67.9% (active); in test [20], -89.7% (active); in test [10], -10.7% (active); in test [11] it was -63.7% (active); in test [13] it was -83.6% (active). For the same compound, the growth in test [14] was -75.1% (active); in [15], -93.2% (active); in test [16] it was -6.08% (active); in test [17], -28.2% (active).
For `COc1cccc2c(=O)c3c(sc12)c(NCCN(C)C)nc1ccccc13`, the growth is 16.5% in test [1]; 3.18% (active) in [2]; -5.46% (active) in test [3]; -28.1% (active) in test [18]; 23% in [19]; 32.9% in test [5]. Further, the growth is 57% in test [6]; -2.57% (active) in test [7]; 43.9% in [8]; 49.1% in [20]; 26.2% in test [9]; 34.9% in [10]. In addition, the growth is 12.2% in test [11]; 47.2% in [12]; 8.6% (active) in test [13]; 26.2% in [14]; -15.7% (active) in [15]; 20.9% in test [16]. For the same compound, in test [17], the growth was -14.6% (active).
Regarding `CCCCCCCC/C=C\CCCCCCCCOc1cccc(CC(=O)NCC[N+]2(C)CCOCC2)c1`, the growth in test [1] is 96.7%; in test [2], 53.5%; in test [3], 49.9%; in test [18] it was 51%; in test [19] it was 33.3%; in test [5] it was 99.8%. Further, the growth in test [6] was 80.2%; in [7], 91.3%; in test [8], 102%; in test [9], 94.6%; in test [10], 81.5%; in [11], 82.1%. The growth was 75.1% in [12]; 94% in test [13]; 70.1% in test [14]; 61.6% in test [16]; 72.1% in test [17].
For `O=C(c1cnn2c1NC(c1ccc(F)cc1)C2)N1CCCCC1` (stereo not drawn), the growth in [1] was 102%; in test [2], 103%; in [3] it was 84.8%; in [18], 97.1%; in [19] it was 96.9%; in test [5] it was 97.8%. In addition, the growth in test [6] was 101%; in test [7] it was 103%; in test [8], 103%; in test [20] it was 104%; in test [10], 104%; in [11] it was 89.8%. For the same compound, the growth was 105% in [12]; 102% in [13]; 93.4% in test [14]; 105% in [16]; 108% in test [17].
As for `O=c1oc2ccccc2cc1-c1csc(N=Nc2c(O)[nH]c3ccc(Br)cc23)n1`, the growth in [1] is 105%; in test [2], 109%; in [3], 86.2%; in test [18], 103%; in test [19], 102%; in [5] it was 96.5%. Also, the growth was 95% in test [6]; 99.9% in [7]; 101% in test [8]; 107% in test [20]; 95.8% in test [9]; 98.7% in test [10]. Also, the growth in test [11] is 86.3%; in test [12] it was 111%; in test [13] it was 97.9%; in test [14], 93.4%; in [16], 97.2%; in test [17], 120%.
For `Cc1ccc(-c2nnc(COc3ccc(-c4nnc(N)s4)cc3)o2)cc1`, the growth in test [1] is 81.3%; in test [2] it was 81.5%; in test [3], 94.2%; in [4], 86%; in [6] it was 83.2%; in test [7], 26%. For the same compound, the growth is 98.3% in test [8]; 104% in test [20]; 82.2% in test [10]; 91.7% in test [11]; 106% in [12]; 107% in test [13]. The values for the growth in test [14], in test [15] and in test [17] were 94.8%, 103% and 77.6%, respectively.
